Reference: PubChem BioAssay AID1220 (Sanford-Burnham Center for Chemical Genomics, 2008)
The whole screen tested about 190,000 compounds, of which about 1,300 (0.68%) were called active. What follows is part of a selection rich in actives, with near analogues and random picks from the rest. A number with no mark means an inactive call. Cut-off read from the data, not from the text of the source: active = inhibition above about 50%; inactive = the rest.

molecular target: Mannose-6-phosphate isomerase (Homo sapiens) (UniProt P34949); experiment: MPI inhibition at elevated mannose 6-phosphate – biochemical, fluorescence intensity, high mannose 6-phosphate, primary screen (AID 1220); conditions: recombinant PMI enzyme, coupled fluorescence intensity; at 20 µM; hits give high values
Sequence (P34949 whole entry, looked up): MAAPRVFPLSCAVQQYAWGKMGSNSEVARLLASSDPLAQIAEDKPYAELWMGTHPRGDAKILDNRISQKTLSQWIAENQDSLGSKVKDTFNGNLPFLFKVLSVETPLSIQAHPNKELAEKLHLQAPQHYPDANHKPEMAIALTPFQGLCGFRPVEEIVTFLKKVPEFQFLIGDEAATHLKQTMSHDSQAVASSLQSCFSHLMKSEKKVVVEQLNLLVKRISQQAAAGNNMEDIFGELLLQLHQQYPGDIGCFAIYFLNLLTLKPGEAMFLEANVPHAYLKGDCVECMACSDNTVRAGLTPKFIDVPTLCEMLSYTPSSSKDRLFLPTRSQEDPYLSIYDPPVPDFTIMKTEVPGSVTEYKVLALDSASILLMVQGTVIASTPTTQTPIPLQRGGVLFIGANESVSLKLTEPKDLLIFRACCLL

SMILES | inhibition
Cn1c(-c2ccccc2)cc(=O)c2ccccc21 | 2%
Cc1nn(CC(=O)NCc2ccccc2F)c(C)c1[N+](=O)[O-] | 2.2%
CC(=O)NC(=S)Nc1ccc([N+](=O)[O-])cc1C | -6%
O=C(O)CCc1c(C(=O)O)[nH]c2ccccc12 | -4.7%
CNC(=O)/C(C#N)=C/c1ccc(-c2ccc(OC)cc2[N+](=O)[O-])o1 | 29.2%
O=C(CCN1C(=O)C2C3C=CC(C3)C2C1=O)Nc1ccccc1 (stereo unspecified) | -8.2%
COc1cc(/C(C)=N/Nc2ccc(C(=O)O)cc2)cc(OC)c1OC | -109%
CSc1ccccc1NC(=O)C(=O)c1c[nH]c2ccccc12 | -2.7%
Cc1nc2ccc(NC(=O)N3CCCCC3)cc2nc1C | 21.5%
CC1CC(NC(=O)c2ncn[nH]2)CC(C)(C)C1 (stereo unspecified) | -12.5%
CCOC(=O)c1c(C)[nH]c2cc(Br)c(O)cc12 | 2.1%
CCCn1c(=N)c(C(=O)NCC2CCCO2)cc2c(=O)n3cccc(C)c3nc21 (stereo unspecified) | 13.9%
Cc1ccc(OCCn2cnc3ccccc3c2=O)c([N+](=O)[O-])c1 | 0.1%
O=C1CC(N2CCN(Cc3ccc4c(c3)OCO4)CC2)C(=O)N1CCc1ccccc1 (stereo unspecified) | 4.8%
CC(=O)Nc1c(S(=O)(=O)c2ccccc2)c2nc3ccccc3nc2n1Cc1ccccc1 | 7.9%
CCOC(=O)c1c(C)oc2c1cc(O)c1ccccc12 | 54.3% (active)
Cc1cccc(N=Cc2[nH]c3ccc(Br)c(Cl)c3c2O)c1 | -1.9%
O=C(/C(=N/N=C/c1ccc(O)c(O)c1O)c1ccccc1)c1ccccc1 | 30.5%
CCOCCCNC(=O)c1cn(CC(C)C)c(=O)c2cc(OC)c(OC)cc12 | 22.8%
CCNc1ccc(C(=O)OCC)cc1NC(=O)c1cccc(S(=O)(=O)N(C)c2ccccc2)c1 | 50.1% (active)
O=c1cc(C(F)(F)F)nc(-c2ccccc2)[nH]1 | 0.9%
COc1ccc(Nc2nc(C)c(-c3ccccc3)s2)cc1 | 6.2%
Cc1cc(C)nc(N2N=C(c3ccccc3)CC2=O)n1 | 26.8%
COC(=O)c1nc2nc(C)cc(=O)n2[nH]1 | 3.3%
CC(C)c1ccc(/C=N/NC(=O)c2cccc(Cl)c2)cc1 | -5.5%
COC(C(=O)Nc1ccc(F)cc1F)c1ccccc1 (stereo unspecified) | 0.3%

SMILES | inhibition
COc1ccc(OC/C(O)=C(\C#N)c2nc3ccccc3[nH]2)cc1 | 1.2%
CC1(C)CC(=O)c2cnc3c(C#N)cnn3c2C1 | 6.6%
O=C(COc1ccc([N+](=O)[O-])cc1)NCc1ccncc1 | -2.2%
CC1(C)CC(=O)C(C=Nc2ccc(NC3=C(C#N)C(=O)CC(C)(C)C3)cc2)=C(O)C1 | 60.4% (active)
Cc1ccn2c(=O)cc(C)nc2c1 | 9%
Cc1cccc(OC(=O)CCN2C(=O)C3C4C=CC(C5CC45)C3C2=O)c1C (stereo unspecified) | -6.4%
COc1ccc(CNS(=O)(=O)NCc2ccc(OC)c(OC)c2)cc1 | -3.8%
CC1Oc2ccccc2C=C1/C=C1/SC(N2CCOCC2)=NC1=O (stereo unspecified) | 26.6%
CCOc1cc(/C=C2\N=C(SCC)SC2=O)cc([N+](=O)[O-])c1OC(C)=O | 53.1% (active)
Cc1cccc(Nc2nc(-c3c(C)nc4ccccn34)cs2)c1 | 47%
Nc1[nH]nc2nc(NCc3ccccc3)c3c(c12)CCN(Cc1ccccc1)C3 | 3.5%
Cc1ccc2[nH]c(=O)c(-c3nc4ccccn4c3NCc3ccco3)cc2c1 | -4.9%
CCCCC1NC(=S)N(C2CCCCC2)C1=O (stereo unspecified) | -7.2%
Cc1cc(C)c2ccc(N)nc2c1O | 26%
COc1ccccc1NC1=C(NC(C)=O)C(=O)c2ccccc2C1=O | 60.1% (active)
CCC(C)NC(=O)C1CCCCN1S(=O)(=O)c1ccc(F)cc1 (stereo unspecified) | -2.3%
COc1ccccc1-n1c(C)c2c(OC)cccc(=O)c2c1C | 54.7% (active)
COc1ccc(NC(=O)c2ccco2)cc1NC(=O)c1ccco1 | 4.5%
CCN(CC)C(=O)CSc1nc2ccccc2c(=O)n1OC | 4.5%
COCCn1c(SCc2cccnc2)nnc1-c1ccco1 | -18.7%
O=C(CN1CCN(c2ccccc2)CC1)Nc1ccc2c(c1)OCCO2 | -3.7%
CN(C)c1ccc(NC(=O)N2CCOCC2)cc1 | 63.7% (active)
Cc1nc2c(C(=O)NCc3ccc4c(c3)OCO4)c[nH]n2c(=O)c1Cl | 7.8%
CC1(C)CC(=O)C2=C(C1)NC(=O)NC2c1ccccc1 (stereo unspecified) | -2.6%
N#Cc1c(N)n(CCNC(=O)c2ccccc2)c2nc3ccccc3nc12 | 24.7%
COC(=O)N/N=C/c1cn(Cc2ccccc2Cl)c2ccccc12 | 16.8%

SMILES | inhibition
CC(C)Oc1ccc(C(CC(=O)O)n2cnnn2)cc1 (stereo unspecified) | 2%
NC(=S)Nc1cc2ccccc2c2ccccc12 | 65.4% (active)
C=CCn1c(SCC(N)=O)nnc1-c1cccc(Br)c1 | 1%
CCOc1cc(NC(=S)Nc2ccccc2)c(OCC)cc1NC(=O)c1ccc(OC)cc1 | 56.8% (active)
COc1ccc(Cl)c(NC(=O)Cn2nnc(-c3ccccc3N)n2)c1 | -3.6%
Cc1nc2n(n1)C(O)c1cc([N+](=O)[O-])ccc1S2 (stereo unspecified) | 7.3%
Cc1c(NC(=O)C2CCCCN2S(=O)(=O)c2ccc(Cl)cc2)c(=O)n(-c2ccccc2)n1C (stereo unspecified) | 4.8%
Cc1ccc(NCc2ccccc2)cc1 | 9.2%
Cc1cc(C)nc(N2N=C(C(C)(C)C)CC2=O)n1 | -15%
Oc1ccc(/C=N/Nc2nc(N3CCCCCC3)nc(N3CCCCCC3)n2)c(O)c1 | 19.9%
CCNC(=S)Nc1cc(OC)c(NC(=O)c2ccco2)cc1OC | 33.9%
Cc1nc2c3cc(F)ccc3n(Cc3ccccc3F)c2s1 | 14.7%
Cc1cc(N2CCN(C)CC2)nc2ccc(NC(=S)N3CCOCC3)cc12 | 23.9%
Clc1ccc(-c2ccc(C=Nc3ccc(N4CCOCC4)cc3)o2)c(Cl)c1 | 47.6%
Cc1cc(NC(=O)COc2ccccc2C)no1 | -5.2%
Cc1ccc(CN(Cc2cc3cc4c(cc3[nH]c2=O)OCCO4)Cc2nnnn2Cc2ccco2)cc1 | 17.2%
CC(C)Cn1c(N)c(C(=O)NCC2CCCO2)c2nc3ccccc3nc21 (stereo unspecified) | 59.5% (active)
O=C(c1ccc(Br)o1)N1CCN=C1SCc1cccnc1 | 2.2%
O=c1[nH][nH]c(C(F)(F)F)c1C=Nc1ccccc1Cl | -6.7%
CCc1ccc(C(=O)CSc2ncn[nH]2)cc1 | -20.5%
Fc1ccccc1CNc1cc(Cl)cc(Cl)c1 | 5.3%
CCCCN1C(=O)/C(=C(/C#N)C(N)=O)c2ccccc21 | 36.9%
O=C(CNc1cccc2ccccc12)N/N=C/c1cccc(Oc2ccccc2)c1 | 51.8% (active)
Cc1ccc(-n2nnnc2SCC(=O)NNC(=O)c2ccc([N+](=O)[O-])cc2)cc1 | 8.5%
Oc1ccc2ccccc2c1CNn1cnnc1 | 3.1%
CCCCn1c(NS(=O)(=O)c2ccc(C)cc2)c(S(=O)(=O)c2ccccc2)c2nc3ccccc3nc21 | 54.9% (active)

SMILES | inhibition
CCCNC(=O)NCCc1c(C)[nH]c2ccccc12 | 0.4%
CCC(=O)OCCNc1cc(Sc2nccn2C)c2nonc2c1[N+](=O)[O-] | 50.8% (active)
O=c1[nH]ccc2c([N+](=O)[O-])cccc12 | 55.2% (active)
CCC(=O)N(C)/C=C1\Sc2ccccc2C1=O | 5.7%
N#C/C=C\Oc1ccc(Cl)cc1N | 57.9% (active)
O=C(O)c1ccc(Cl)c(S(=O)(=O)Nc2ccccc2N2CCOCC2)c1 | -3.7%
CC(C)Nc1nc(NC(C)C)nc(C(=O)OCCO)n1 | -5.1%
CN(C(=O)c1ccccc1)c1ccc(OCC(=O)NC2CCS(=O)(=O)C2)cc1 (stereo unspecified) | 11.6%
Cc1ccc2c(C)[nH]c(=O)cc2c1 | 8.1%
O=C(NC1CC1)C1=C[C@@H](c2ccc(Br)cc2)C[C@@H](OCCCCO)O1 | -2.7%
O=C(COC(=O)Cc1ccccc1[N+](=O)[O-])NC1CCCC1 | 55.4% (active)
Fc1cccc(Cl)c1/C=N/Nc1c(Cl)cncc1Cl | 8.5%
O=[N+]([O-])c1cc2oc3c(c2c(C=NCc2ccccc2)c1O)CCCC3 | 50.7% (active)
COc1ccc(CCNC(=O)CS(=O)(=O)c2cn(CC(=O)N3CCOCC3)c3ccccc23)cc1OC | 51.4% (active)
CN(N)c1ccc2c(C(F)(F)F)cc(C(F)(F)F)nc2n1 | -11.3%
CC(=O)c1ccc(Oc2nc(-c3cccnc3)nc3ccccc23)cc1 | -4.3%
O=C(c1cc(-c2ccco2)on1)N1CCN(c2ccccc2)CC1 | 53.3% (active)
CC(=O)N1C(=O)c2cccc3cccc(c23)C(=O)N1C(C)=O | 7.9%
Cc1cc(N)ccc1N1CCCC1 | 25.9%
Cc1cc(NC(=O)CCCC(=O)NCc2cccs2)no1 | 3.8%
COC(=O)Cc1ccc2oc(-c3cccnc3)nc2c1 | 1.9%
COC(=O)C1C(=O)c2c([nH]c(C(=O)OC3CCCC3C)c2C)CC1C (stereo unspecified) | 12.3%
CCOc1cc(NC(=S)NCC2CCCO2)c(OCC)cc1NC(=O)c1cccc(F)c1 (stereo unspecified) | 53.7% (active)
